This is part of a sample that, as a whole, favours compounds with a hit. Of some 79,000 tested, about 15% had one in any assay. Activity calls are given as the source filed them. Rule as the data show it: active = growth inhibition above about 70%; inactive = the rest.
What was measured:
[1] = NCI Yeast Anticancer Drug Screen. Data for the wt2 strain (AID 169); details: S. cerevisiae wt2 strain growth inhibition, hits give high values
How it was run: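 Values express reduction in yeast growth under compound treatment, referenced to vehicle-treated cells.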

[2] = NCI Yeast Anticancer Drug Screen. Data for the mlh1 strain (AID 171);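 also: 0% = growth of vehicle-treated control cultures of the same strain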; details: S. cerevisiae mlh1 strain growth inhibition, hits give high values
How it was run: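 Steps: expose the defined-mutant yeast strain to compound; expose a parallel culture to vehicle; measure growth; express compound effect as inhibition relative to the vehicle culture.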

[3] = NCI Yeast Anticancer Drug Screen. Data for the sgs1 strain (AID 173);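 also: 0% = growth of vehicle-only control cultures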; details: S. cerevisiae sgs1 mutant, hits give high values
How it was run: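 Treat defined-mutant yeast with compound; measure growth; calculate inhibition relative to vehicle-treated cells.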

[4] = NCI Yeast Anticancer Drug Screen. Data for the mlh1 rad18 strain (AID 175); details: S. cerevisiae mlh1 rad18 strain growth inhibition, hits give high values
How it was run: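 Test agents were incubated with a yeast strain of defined genotype (DNA damage repair defect). Inhibition of growth was derived by comparison with vehicle-exposed cultures.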

[5] = NCI Yeast Anticancer Drug Screen. Data for the rad18 strain (AID 177); details: S. cerevisiae rad18 mutant growth inhibition, hits give high values
How it was run: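 A genetically defined yeast mutant impaired in DNA damage repair was treated with test compounds, then its growth was measured against cultures receiving vehicle alone.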

[6] = NCI Yeast Anticancer Drug Screen. Data for the rad52 strain (AID 147);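 also: 0% = growth of vehicle-treated control cultures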; details: S. cerevisiae rad52 mutant growth inhibition, hits give high values
How it was run: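 Screen used a yeast mutant impaired in DNA repair. After compound exposure, growth was measured. Values reflect inhibition compared with vehicle-treated cells.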

[7] = NCI Yeast Anticancer Drug Screen. Data for the wt1 strain (AID 149);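 also: 0% = growth of vehicle-treated wt1 cultures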; details: S. cerevisiae wt1 strain (SPY 50644) growth inhibition, hits give high values
How it was run: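 Each compound is tested on wt1 yeast and the loss of growth versus vehicle gives the inhibition value.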

[8] = NCI Yeast Anticancer Drug Screen. Data for the rad50EPP+ strain (AID 151);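 also: 0% = growth of vehicle-treated control cultures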; details: S. cerevisiae rad50 mutant strain, hits give high values
How it was run: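 Exposing the rad50EPP+ strain to each compound, growth was compared with vehicle-only cultures to give inhibition.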

[9] = NCI Yeast Anticancer Drug Screen. Data for the mgt1 strain (AID 153); details: S. cerevisiae mgt1 mutant growth inhibition, hits give high values
How it was run: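 Genetically defined yeast (mgt1) treated with compound; inhibition of growth expressed against vehicle-treated controls.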

[10] = NCI Yeast Anticancer Drug Screen. Data for the rad50 strain (AID 155);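 also: 0% = growth of vehicle-only cultures of the same strain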; details: S. cerevisiae rad50 strain growth inhibition, hits give high values
How it was run: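 Vehicle-treated cultures provide the reference for the growth inhibition reported for compound-exposed, repair-deficient yeast.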

[11] = NCI Yeast Anticancer Drug Screen. Data for the mec2-1 strain (AID 157); details: S. cerevisiae mec2-1 strain, hits give high values
How it was run: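 Readout is yeast growth inhibition, normalised to vehicle-treated controls, in the mec2-1 strain exposed to compound.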

[12] = NCI Yeast Anticancer Drug Screen. Data for the rad14 strain (AID 159);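 also: 0% = growth of vehicle-treated control cultures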; details: S. cerevisiae rad14 strain growth inhibition, hits give high values
How it was run: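 Inhibition of growth is reported for a repair-deficient yeast mutant following compound treatment, calculated relative to cultures that received vehicle.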

[13] = NCI Yeast Anticancer Drug Screen. Data for the sgs1 mgt1 strain (AID 161);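 also: 0% = growth of cultures given vehicle only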; details: S. cerevisiae sgs1 mgt1 strain, hits give high values
How it was run: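 This yeast growth screen uses a strain with defined DNA-repair lesions; compound-treated growth is compared with vehicle-treated growth.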

[14] = NCI Yeast Anticancer Drug Screen. Data for the CLN2oe strain (AID 163);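 also: 0% = growth of vehicle-only control cultures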; details: S. cerevisiae CLN2oe strain, hits give high values
How it was run: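 Values reflect how much compound exposure reduced yeast growth, referenced to vehicle-exposed cells. Assay organism is a strain with a defined genetic change affecting cell-cycle control.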

[15] = NCI Yeast Anticancer Drug Screen. Data for the cln2 rad14 strain (AID 165);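 also: 0% = growth equal to vehicle treated cultures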; details: S. cerevisiae cln2 rad14 strain, hits give high values
How it was run: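 Relative to vehicle controls, growth inhibition of compound-treated cln2 rad14 yeast was recorded.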

[16] = NCI Yeast Anticancer Drug Screen. Data for the bub3 strain (AID 167); details: S. cerevisiae bub3 mutant strain, hits give high values
How it was run: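 Mutant yeast screening strain plus compound; vehicle-treated cultures serve as the 0% inhibition reference.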

[17] = at 5.0 µM (retest, dose inferred, filed as 0.5)
[18] = at 50.0 µM (retest, dose inferred, filed as 5.0)

Measured: growth inhibition

CC(C)C1=CC2=C[C@H](O)[C@H]3C(C)(C)CCC[C@]3(C)C2=C(O)C1=O
active: [1]; at 11.0 µM 99% | [1]; at 33.0 µM 98% | [1]; at 100.0 µM 96% | [2]; at 11.0 µM 99% | [2]; at 33.0 µM 99% | [2]; at 100.0 µM 94% | [3]; at 11.0 µM 99% | [3]; at 33.0 µM 98% | [3]; at 100.0 µM 95% | [4]; [18] 98% | [4]; at 50.0 µM 92.3% | [5]; at 11.0 µM 99% | [5]; at 33.0 µM 99% | [5]; at 100.0 µM 92%
inactive: [1]; at 1.2 µM 15% | [1]; at 3.7 µM 57% | [2]; at 1.2 µM -13% | [2]; at 3.7 µM 23% | [3]; at 1.2 µM 8% | [3]; at 3.7 µM 15% | [4]; [17] 62% | [5]; at 1.2 µM -6% | [5]; at 3.7 µM 27%

CCC#CCCCOC(=O)c1cc([N+](=O)[O-])cc([N+](=O)[O-])c1
active: [6]; at 33.0 µM 81% | [6]; at 100.0 µM 98% | [7]; at 100.0 µM 99% | [8]; at 33.0 µM 92% | [8]; at 100.0 µM 98% | [9]; at 33.0 µM 93% | [9]; at 100.0 µM 99% | [10]; at 33.0 µM 87% | [10]; [18] 97% | [10]; at 50.0 µM 99.2% | [10]; at 100.0 µM 98% | [11]; at 33.0 µM 83% | [11]; [18] 99% | [11]; at 50.0 µM 99.3% | [11]; at 100.0 µM 99% | [12]; at 33.0 µM 79% | [12]; at 100.0 µM 99% | [13]; [18] 99% | [13]; at 50.0 µM 99.6% | [14]; at 100.0 µM 99% | [15]; [18] 94% | [15]; at 50.0 µM 97.7% | [16]; [18] 97% | [16]; at 50.0 µM 99.5% | [16]; at 100.0 µM 98% | [1]; at 33.0 µM 98% | [1]; at 100.0 µM 99% | [2]; at 33.0 µM 91% | [2]; at 100.0 µM 99% | [3]; at 33.0 µM 98% | [3]; at 100.0 µM 99% | [4]; [18] 99% | [4]; at 50.0 µM 99.2% | [5]; at 33.0 µM 94% | [5]; at 100.0 µM 99%
inactive: [6]; at 1.2 µM -3% | [6]; at 3.7 µM -4% | [6]; at 11.0 µM 2% | [7]; at 1.2 µM -6% | [7]; at 3.7 µM -8% | [7]; at 11.0 µM -10% | [7]; at 33.0 µM 66% | [8]; at 1.2 µM 3% | [8]; at 3.7 µM 21% | [8]; at 11.0 µM 55% | [9]; at 1.2 µM -5% | [9]; at 3.7 µM -8% | [9]; at 11.0 µM -4% | [10]; at 1.2 µM -4% | [10]; at 3.7 µM -6% | [10]; [17] 6% | [10]; at 11.0 µM 0% | [11]; at 1.2 µM -6% | [11]; at 3.7 µM -2% | [11]; [17] 7% | [11]; at 11.0 µM 2% | [12]; at 1.2 µM -5% | [12]; at 3.7 µM -6% | [12]; at 11.0 µM 1% | [13]; [17] 10% | [14]; at 1.2 µM -5% | [14]; at 3.7 µM -11% | [14]; at 11.0 µM -19% | [14]; at 33.0 µM 44% | [15]; [17] -7% | [16]; at 1.2 µM -10% | [16]; at 3.7 µM -7% | [16]; [17] 4% | [16]; at 11.0 µM -6% | [16]; at 33.0 µM 52% | [1]; at 1.2 µM -7% | [1]; at 3.7 µM -10% | [1]; at 11.0 µM 4% | [2]; at 1.2 µM -2% | [2]; at 3.7 µM 0% | [2]; at 11.0 µM 8% | [3]; at 1.2 µM -1% | [3]; at 3.7 µM 3% | [3]; at 11.0 µM 23% | [4]; [17] 13% | [5]; at 1.2 µM -3% | [5]; at 3.7 µM 4% | [5]; at 11.0 µM 20%

CCN(CC)CCNc1ccc([N+](=O)[O-])c2nc3ccc(OC)cc3c(N)c12
active: [6]; at 33.0 µM 74% | [6]; at 100.0 µM 90% | [8]; at 100.0 µM 79% | [9]; at 100.0 µM 73% | [10]; at 33.0 µM 79% | [10]; [18] 89% | [10]; at 100.0 µM 93% | [12]; at 100.0 µM 88% | [1]; at 100.0 µM 70% | [2]; at 100.0 µM 85% | [3]; at 100.0 µM 82% | [4]; [18] 86% | [5]; at 100.0 µM 86%
inactive: [6]; at 1.2 µM -23% | [6]; at 3.7 µM -13% | [6]; at 11.0 µM 19% | [7]; at 1.2 µM -8% | [7]; at 3.7 µM -14% | [7]; at 11.0 µM -17% | [7]; at 33.0 µM -6% | [7]; at 100.0 µM 54% | [8]; at 1.2 µM 11% | [8]; at 3.7 µM 7% | [8]; at 11.0 µM 30% | [8]; at 33.0 µM 69% | [9]; at 1.2 µM -20% | [9]; at 3.7 µM -20% | [9]; at 11.0 µM -16% | [9]; at 33.0 µM 15% | [10]; at 1.2 µM -3% | [10]; at 3.7 µM -2% | [10]; [17] 13% | [10]; at 11.0 µM 35% | [10]; at 50.0 µM 48.4% | [11]; at 1.2 µM -24% | [11]; at 3.7 µM -19% | [11]; [17] -5% | [11]; at 11.0 µM -8% | [11]; at 33.0 µM 5% | [11]; [18] 21% | [11]; at 50.0 µM -26.1% | [11]; at 100.0 µM 42% | [12]; at 1.2 µM -34% | [12]; at 3.7 µM -29% | [12]; at 11.0 µM -19% | [12]; at 33.0 µM 28% | [13]; [17] -12% | [13]; [18] 48% | [13]; at 50.0 µM 58.4% | [14]; at 1.2 µM 10% | [14]; at 3.7 µM 15% | [14]; at 11.0 µM 22% | [14]; at 33.0 µM 25% | [14]; at 100.0 µM 64% | [15]; [17] 3% | [15]; [18] 33% | [15]; at 50.0 µM 6.25% | [16]; at 1.2 µM -23% | [16]; at 3.7 µM -16% | [16]; [17] -24% | [16]; at 11.0 µM -36% | [16]; at 33.0 µM -17% | [16]; [18] 18% | [16]; at 50.0 µM -0.6% | [16]; at 100.0 µM 64% | [1]; at 1.2 µM 15% | [1]; at 3.7 µM 6% | [1]; at 11.0 µM 10% | [1]; at 33.0 µM 28% | [2]; at 1.2 µM -2% | [2]; at 3.7 µM 4% | [2]; at 11.0 µM 5% | [2]; at 33.0 µM 27% | [3]; at 1.2 µM -8% | [3]; at 3.7 µM -9% | [3]; at 11.0 µM -16% | [3]; at 33.0 µM 10% | [4]; [17] -22% | [4]; at 50.0 µM 68% | [5]; at 1.2 µM 1% | [5]; at 3.7 µM 4% | [5]; at 11.0 µM 7% | [5]; at 33.0 µM 23%

Source: PubChem BioAssay (NCI)
